Most compounds without a hit are left out; they make up all but 2.8% or so of the library.
PAFAH2 FP inh – inhibitors of human PAFAH2 | recombinant PAFAH2, FP-rhodamine activity probe, fluorescence polarization | inhibition, % at 3.39 µM | hit rate 0.99% among 340,000;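 active means inhibition above the mean over all tested compounds plus 3 SD, cut at about 30% in these data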;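 further: inhibitors block probe labeling of enzyme so polarization drops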
PME-1 primary – blocks human protein phosphatase methylesterase 1 | Q9Y570 | recombinant PME-1, FP-Rh probe fluorescence polarization | hit rate 0.53% among 320,000 | inhibition, % at 5.9 µM;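 active means inhibition above the campaign mean of all compounds plus 3 SD, cut at about 26% in these data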;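 further: competitive labeling of PME-1 active site by serine hydrolase directed probe; inhibitors block probe labeling so polarization falls and inhibition rises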
PAFAH1B3 inh – PAFAH1B3 (human) inhibition | Q15102 | recombinant PAFAH1B3, FP-rhodamine probe, fluorescence polarization | inhibition, % at 3.39 µM | hit rate 0.28% among 340,000;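 active means inhibition above the screen-wide average of all tested compounds plus 3 SD, cut at about 25% in these data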
Target sequence (Q15102 whole entry, looked up): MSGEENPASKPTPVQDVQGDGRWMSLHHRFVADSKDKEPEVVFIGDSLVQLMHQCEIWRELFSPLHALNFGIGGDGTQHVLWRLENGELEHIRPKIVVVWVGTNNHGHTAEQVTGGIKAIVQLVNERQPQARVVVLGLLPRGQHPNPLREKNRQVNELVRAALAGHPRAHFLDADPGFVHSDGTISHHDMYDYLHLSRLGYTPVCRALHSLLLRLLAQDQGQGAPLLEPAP
PAFAH1B2 FP inh – PAFAH1B2 (human) inhibition; P68402; recombinant PAFAH1B2, FP-rhodamine activity probe, fluorescence polarization; inhibition, % at 3.39 µM; hit rate 1.2% among 340,000; AID 492953;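 active means inhibition above the mean of all tested compounds plus 3 SD, cut at about 24% in these data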
Target sequence (P68402 whole entry, looked up): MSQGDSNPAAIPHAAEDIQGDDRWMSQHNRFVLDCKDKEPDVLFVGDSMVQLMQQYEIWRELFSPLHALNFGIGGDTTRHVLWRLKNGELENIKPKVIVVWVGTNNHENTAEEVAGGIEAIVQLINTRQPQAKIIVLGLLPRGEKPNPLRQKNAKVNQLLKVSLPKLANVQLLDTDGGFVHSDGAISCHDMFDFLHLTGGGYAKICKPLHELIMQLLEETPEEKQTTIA
Fam108B counter – blocks mouse Fam108B hydrolase in RBBP9 counter-screen. recombinant Fam108B, FP-Rh probe fluorescence polarization. inhibition, % at 9.51 µM. hit rate 0.33% among 300,000;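 active means inhibition above the screen mean inhibition plus 3 SD, computed separately per campaign, cut at about 18% in these data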;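 further: inhibitors lower polarization as less probe binds the enzyme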
pPAFAH FP inh – inhibitors of human plasma PAF acetylhydrolase (pPAFAH); recombinant pPAFAH, FP-rhodamine probe fluorescence polarization; AID 463082; Q13093; inhibition, % at 3.39 µM; hit rate 1.5% among 330,000;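 active means inhibition above the mean inhibition across the screen plus 3 SD, cut at about 25% in these data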;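 further: inhibitors block binding of the rhodamine activity-based probe so polarization drops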
pPAFAH confirm – pPAFAH (human) inhibition, confirmed; inhibition, % at 3.39 µM; AID 463230; recombinant pPAFAH, FP-Rh probe fluorescence polarization; hit rate 72% among 2,300; shares compounds with pPAFAH FP inh;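 active means mean inhibition of the triplicate above the hit cutoff set for the earlier primary screen, cut at about 25% in these data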
Of the large screens only hits and unclear results are named; the others gave an inactive call (follow-up assays come after a bar, where shown).

Cc1cc(SCC(=O)c2ccc(O)c(O)c2)nc2ccccc12	PAFAH2 FP inh 30.8, pPAFAH FP inh 41.6 | pPAFAH confirm 94.5
Nc1scc2c(C(=O)N/N=C/c3ccc(Cl)cc3)nn(-c3ccccc3)c(=O)c12	pPAFAH FP inh 35.1 | pPAFAH confirm inactive
COC(=O)c1scc(C)c1N1C(=O)c2ccccc2C1=O	none (no result: PAFAH2 FP inh, PAFAH1B3 inh, PAFAH1B2 FP inh)
CCc1ccc(-n2cccc2/C=C2/C(=N)N3C(=NC2=O)SN=C3S(C)(=O)=O)cc1	none
N/C(Cc1ccc(Cl)cc1Cl)=N\OC(=O)c1ccc(Br)o1	none
CC(=O)N1CCN(c2ccc(NCc3ccc(-c4cccc(Cl)c4)o3)cc2)CC1	pPAFAH FP inh 41.5 (no result: PME-1 primary, Fam108B counter) | pPAFAH confirm 46.1
COC(=O)c1ccc(-n2c(C)cc(/C=N/Nc3nc(C)cc(=O)[nH]3)c2C)cc1	pPAFAH FP inh 66.5 | pPAFAH confirm 89.3
COc1ccc(OC)c(N2C(=O)[C@@H]3C(c4ccccc4Cl)=NO[C@@H]3C2=O)c1	pPAFAH FP inh 37.9 | pPAFAH confirm inactive
COc1ccc(NC(=O)CN2CCCCC2)c([N+](=O)[O-])c1	none
Cc1ccc(S(=O)(=O)N[C@H](C(=O)OCC(=O)N2N=C(c3ccc(Cl)cc3)CC2c2ccco2)C(C)C)cc1 (some centres undefined)	pPAFAH FP inh 40.4 | pPAFAH confirm inactive
COc1ccc2nc(NC(=O)CSc3nnc(C)n3N)sc2c1	pPAFAH FP inh 37.9 | pPAFAH confirm inactive
CCC(=O)c1ccc(OCC(=O)OCC(=O)Nc2cccc(S(=O)(=O)N3CCOCC3)c2)cc1	none (no result: PME-1 primary, Fam108B counter, pPAFAH FP inh)
COc1ccc(/C=N/NC(=O)c2cc(C)n(-c3ccccc3)c2C)cc1OC	none
Cc1ccc(C(=O)C(C)Oc2ccc3ccc(=O)oc3c2)cc1 (centres undefined)	none
O=S1(=O)CCC(=Nc2ccc(Cl)cc2)c2ccsc21	none
Cc1c(OCC(=O)NCC2CCC(C(=O)O)CC2)ccc2c(-c3ccccc3)cc(=O)oc12 (centres undefined)	none
CCOC(=O)C1(C)C=C(Nc2ccc(O)cc2)C(=O)N1c1ccc(O)cc1 (centres undefined)	pPAFAH FP inh 70.1 | pPAFAH confirm inactive
COCCN(C(=O)CCC(=O)Nc1cc(C)on1)C(C(=O)NC(C)(C)C)c1cccc(OC)c1OC (centres undefined)	none
C[C@H](CO)N1C[C@H](C)[C@@H](CN(C)C(=O)Nc2ccc(C(F)(F)F)cc2)Oc2ccc(NS(=O)(=O)c3ccc(F)cc3)cc2C1=O	pPAFAH FP inh 60.7 (no result: PME-1 primary, Fam108B counter) | pPAFAH confirm 59.0
O=C(/C=C1\NC2(CCCC2)Cc2ccccc21)C(=O)N/N=C/c1ccc(O)c(O)c1	PAFAH2 FP inh 34.1, PME-1 primary 32.0, pPAFAH FP inh 48.0 | pPAFAH confirm 87.5
O=C(CSc1n[nH]c(-c2ccccc2)n1)c1ccc(O)c(O)c1	pPAFAH FP inh 42.3 | pPAFAH confirm 67.7
O=C(COC(=O)c1ccc(NS(=O)(=O)c2cccs2)cc1)NCc1ccco1	PAFAH2 FP inh 40.4, pPAFAH FP inh 41.5 | pPAFAH confirm 29.5
O=c1[nH]nc(CNc2ccc(O)cc2)c2ccccc12	PME-1 primary 45.3, pPAFAH FP inh 58.9 | pPAFAH confirm inactive
COc1ccc(C(=O)OCC(=O)Nc2ccc(OC)c(S(=O)(=O)N3CCCCC3)c2)cc1[N+](=O)[O-]	none (no result: PME-1 primary, Fam108B counter, pPAFAH FP inh)
O=C(O)c1ccc(N=Nc2c(O)ccc3ncccc23)cc1	PAFAH1B3 inh 33.4, pPAFAH FP inh 39.1 | pPAFAH confirm 55.7
CCCc1nc2nc(C)c(NS(=O)(=O)c3ccc(C(C)(C)C)cc3)c(=O)n2[nH]1	none
Cc1noc(C)c1COc1ccccc1C(=O)NC(C)c1ccc(F)cc1 (centres undefined)	none (no result: PME-1 primary, Fam108B counter, pPAFAH FP inh)
Cc1ccc(/C=C/C(=O)c2ccccc(=O)c2O)c(C)c1	pPAFAH FP inh 69.3 | pPAFAH confirm inactive
Cc1ccc(Nc2nc(-c3cccnc3)nc3ccccc23)cc1	none
O=C(O)c1cn2c3c(ccc(Cl)c3c1=O)OCC2	none
CCCC1CC(C(=O)NC(C(C)Cl)C2OC(SC)C(O)C(O)C2O)N(C)C1 (centres undefined)	none
